Screens (PubChem BioAssay)
Most compounds without a hit are left out; they make up all but 9.2% or so of the library.
HttQ103 aggreg: inhibitors of mutant huntingtin aggregate formation in PC12 cells; PC12 HttQ103-GFP aggregates, Acumen cytometry, 40 h; Potency, µM (series often up to 46.1 µM), for inactives: at the highest dose activity change, negative = inhibition, most hits filed as inhibitors; 220,000 tested, 1.1% active; AID 1688; active = well fitted curve in the direction sought with a large enough effect; inconclusive = small, poorly fitted or top-dose-only effect, or another doubt; inactive = no such curve, though single readings can be large; an effect the other way counts as inactive or inconclusive; note: % is set by controls: 0 for no effect and ±100 for the full control effect; nearly all actives have a fitted effect of over 60% in size
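PC12 cells with ecdysone-inducible HTT exon1 Q103-GFP, induced by 100 nM tebufenozide, given compounds in a concentration series. GFP aggregates (1–25 um, 6 SD above background) counted in lysates by laser-scanning cytometry, 488 nm excitation.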
KDM4E inh: JMJD2E (human) inhibition | B2RXH2 | JMJD2E catalytic domain, FDH-coupled NADH fluorescence (FDH is formaldehyde dehydrogenase) | Potency, µM (doses to about 57.1 µM), without a hit: at the top dose activity change, negative = inhibition, most hits filed as inhibitors | 230,000 tested, 1.6% active;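 note: 0% = wells with enzyme and -100% = buffer wells without enzyme; nearly all actives have a fitted effect of over 50% in size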
Lamin A splicing: LMNA splicing modulation; 200,000 tested, 0.01% active; Potency, µM (titrated, usually from 46.1 µM), inactives show at the top dose ratio change, negative = inhibition, most hits filed as inhibitors; HeLa LMNA splicing GFP/RFP minigene ratio, 48 h; active = well fitted inhibition curve with a large enough effect in the signal ratio, with a control signal flat, not every such curve was filed as active; inconclusive = small, poorly fitted or top-dose-only effect, or effect the other way, or a change in a side signal; the % refers to the signal ratio; note: % is set by controls: 0 for no effect and ±100 for the full control effect
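S3 HeLa cells stably expressing lamin A-EGFP splicing minigene plus DsRed2, 600 cells/well, 48 h compound exposure at 37C. Laser-scanning cytometry; analysed as GFP (500-530 nm)/RFP (575-640 nm) total intensity ratio; 0.5% DMSO vehicle.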
HTT cytoprotect: cytoprotection in Huntington HTT-Q103 PC12 cell model | PC12 HTT-Q103 induced, cytoprotection, ATP luminescence, 40 h | AID 1471 | Potency, µM (series often up to 56.4 µM), without a hit: cytoprotection (ATP increase), hits mostly activators | 230,000 tested, 0.14% active; active = well fitted curve in the direction sought with a large enough effect; inconclusive = small, poorly fitted or top-dose-only effect, or another doubt; inactive = no such curve, though single readings can be large; an effect the other way counts as inactive or inconclusive; note: % of control where 0% means no effect; nearly all actives have a fitted effect of over 45% in size
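PC12 cells stably carrying ecdysone-inducible Htt exon 1 (Q103)–GFP were induced with 100 nM tebufenozide (final) alongside library compounds in a dose series. Cytoprotection was scored as retained ATP by ATPlite luminescence.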
ALDH1A1 inh: inhibitors of human aldehyde dehydrogenase 1A1; AID 1030; Purified ALDH1A1, NADH fluorescence, propionaldehyde substrate; 220,000 tested, 7.3% active; P00352; Potency, µM (doses to about 75.3 µM), inactives show top-dose activity, negative = inhibition, usual class: inhibitors;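 note: plate controls were no enzyme wells and a reference inhibitor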
HPGD block: blocks human HPGD enzyme activity; Potency, µM, for the others: at the highest dose activity change, negative = inhibition, hits mostly inhibitors; 150,000 tested, 4.3% active; AID 894; P15428; purified HPGD, NADH fluorescence kinetic, PGE2 substrate; note: % is set by controls: 0 for no effect and ±100 for the full control effect
Target sequence (P15428 whole entry, looked up): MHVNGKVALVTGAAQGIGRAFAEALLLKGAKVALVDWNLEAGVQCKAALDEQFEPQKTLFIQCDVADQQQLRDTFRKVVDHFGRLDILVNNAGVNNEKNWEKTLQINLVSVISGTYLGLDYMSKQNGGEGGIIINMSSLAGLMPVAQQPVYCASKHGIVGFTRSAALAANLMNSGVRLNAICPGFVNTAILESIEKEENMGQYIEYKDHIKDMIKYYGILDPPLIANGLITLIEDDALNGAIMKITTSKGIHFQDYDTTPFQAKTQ
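NADH formation kinetics: reaction with 30 uM PGE2 and 1 mM NAD+ (final), 20 nM enzyme, Tris-HCl pH 8 with Tween 20, after 15 min compound preincubation at room temperature. Fluorescence change, last versus first of five reads.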
* = called active by the depositor; [ ] = dose if it differs, or a comment. Unless noted, calls come from the whole dose curve; as a rule, active = well fitted inhibition curve with a large enough effect (not every such curve was filed as active); inconclusive = small, poorly fitted or top-dose-only effect, or another doubt; inactive = no such curve, though single readings can be large or run the other way. Potency is the fitted concentration of half-maximal effect.

How did NS(=O)(=O)c1ccc(NC(=O)c2ccccc2Cl)cc1 do in these assays?
HttQ103 aggreg: 4%; KDM4E inh: 8%; Lamin A splicing: 7%; HTT cytoprotect: -5%; ALDH1A1 inh: -5%; HPGD block: -11%

How did CCOc1c(Cl)cc(C(=O)Nc2ccccc2C(=O)O)cc1Cl do in these assays?
HttQ103 aggreg: -27%; KDM4E inh: 4%; Lamin A splicing: inconclusive; HTT cytoprotect: -69%; ALDH1A1 inh: inconclusive; HPGD block: 14µM*

What do the screens show for `CC(=O)OC1CC2C(C)(C)C(O)CC(O)[C@@]2(C)C2CC[C@@]3(C)C(=CC(=O)OC3c3ccoc3)[C@]12C` (stereo partly drawn)?
KDM4E inh: 3%; HTT cytoprotect: -45%; ALDH1A1 inh: inconclusive; HPGD block: 20µM*

Results for COC(=O)C1=C(C(=O)OC)[C@@H]2N(C)c3ccc(OC)cc3[C@@]23C[C@@H](C(=O)OC)N(S(=O)(=O)c2ccc(C)cc2)C3=N1 ?
KDM4E inh: 10%[11.4 µM]; Lamin A splicing: 1%[9.22 µM]; HTT cytoprotect: 5%[10 µM]; ALDH1A1 inh: -10%[13.5 µM]; HPGD block: 2%

How did Cc1ccc2nc(SCC(=O)NCc3ccco3)c(C#N)cc2c1 do in these assays?
HttQ103 aggreg: 9%; KDM4E inh: 4%; Lamin A splicing: 14%; HTT cytoprotect: 14%[10 µM]; ALDH1A1 inh: -8%; HPGD block: 7.9µM*

Results for CCC(=O)NCCC1CCc2ccc3c(c21)CCO3 (stereo not drawn) ?
HttQ103 aggreg: 17%; KDM4E inh: -4%; Lamin A splicing: inconclusive; HTT cytoprotect: -48%; ALDH1A1 inh: -14%; HPGD block: -12%

What do the screens show for `COc1ccc(-n2c3c(cc(C(=O)NNc4ccccc4)c2=O)C(=O)CC(C)(C)C3)cc1`?
HttQ103 aggreg: 0%; KDM4E inh: 2%; HTT cytoprotect: -21%; ALDH1A1 inh: inconclusive

How did O=[N+]([O-])c1cc(/C=N/n2cnnc2)ccc1N1CCCC1 do in these assays?
HttQ103 aggreg: -19%; KDM4E inh: -5%; Lamin A splicing: inconclusive; HTT cytoprotect: -23%; ALDH1A1 inh: 1µM*

What do the screens show for `O=C(NCCSc1c[nH]c2ccccc12)c1c(F)cccc1F`?
HttQ103 aggreg: -8%[9.22 µM]; KDM4E inh: -6%; HTT cytoprotect: 1%[10 µM]; ALDH1A1 inh: -4%

How did O=S(=O)(c1cccs1)N1CCCc2cccc(O)c21 do in these assays?
HttQ103 aggreg: 11µM*; KDM4E inh: inconclusive; Lamin A splicing: 5%; HTT cytoprotect: -15%; ALDH1A1 inh: inconclusive; HPGD block: 13µM*

Results for O=C(O)CCC(=O)N1CCN(c2cccc(Cl)c2)CC1 ?
HttQ103 aggreg: 12%; KDM4E inh: -3%; Lamin A splicing: 12%; HTT cytoprotect: 6%; ALDH1A1 inh: 28µM*; HPGD block: -6%

Results for CCN(CC)c1ccc(N=Cc2c(C)[nH]c3ccccc23)cc1 ?
HttQ103 aggreg: 11µM*; KDM4E inh: 0.79µM*; Lamin A splicing: inconclusive; ALDH1A1 inh: 0.45µM*; HPGD block: inconclusive

How did c1coc(-c2nc3c([nH]2)CCc2nonc2-3)c1 do in these assays?
HttQ103 aggreg: 12%; KDM4E inh: inconclusive; Lamin A splicing: 2%; HTT cytoprotect: 7%; ALDH1A1 inh: 2.8µM*; HPGD block: inconclusive

Results for O=C1CCN(S(=O)(=O)c2ccc(Cl)cc2)CCN1 ?
HttQ103 aggreg: 8%[9.22 µM]; KDM4E inh: 15%; HTT cytoprotect: -13%[10 µM]

How did Cc1ccc(N2C(=O)CC(Sc3ccccc3C(=O)O)C2=O)cc1C (stereo not drawn) do in these assays?
HttQ103 aggreg: -8%[9.22 µM]; KDM4E inh: -12%; Lamin A splicing: inconclusive; HTT cytoprotect: -23%; ALDH1A1 inh: 0.45µM*
